Consider 25 molecules from publication PMC11062922 (Nature Chemical Biology, 2023).

What all share (set-up): species or system human, MV4-11 + K-562 + COLO205 + SK-N-BE2 + OVCAR-8
For assay [1], the system named is CDK6. The note with it: read-out: apparent Kd, n = 1.
Assay [2] has as its system JAK1. The note with it: read-out: apparent Kd, n = 1.
Assay [3] deals with MAP4K1. The note with it: read-out: apparent Kd, n = 1.
The subject of assay [4] is T1, DJA1.
T1 construct: gene DNAJA1
The note with it: read-out: apparent Kd, compound concentrations: 100 nM and 1000 nM (sheet 'Samples'), n = 1.

In assay [5] the test system is JAK2. The note with it: read-out: apparent Kd; compound concentrations: 100 nM and 1000 nM (sheet 'Samples'), CATDS: 1.8350594186084E-2; n = 1.
The subject of assay [6] is MAP2K1. The note with it: read-out: apparent Kd; compound concentrations:100 nM and 1000 nM (sheet 'Samples'); n = 1.
Assay [7] has as its system CDK5. The note with it: read-out: apparent Kd, n = 1.
For assay [8], the system named is STK26. The note with it: read-out: apparent Kd, compound concentrations: 100 nM and 1000 nM (sheet 'Samples'), n = 1.
The subject of assay [9] is IRAK4. The note with it: read-out: apparent Kd; compound concentrations:100 nM and 1000 nM (sheet 'Samples'); n = 1.
Assay [10] has as its system CDC7. The note with it: read-out: apparent Kd, n = 1.
Assay [11] relates to PRKCB. The note with it: read-out: apparent Kd, n = 1.
In assay [12] the test system is NQO2. The note with it: read-out: apparent Kd, compound concentrations: 100 nM and 1000 nM (sheet 'Samples'), n = 1.
The subject of assay [13] is PIK3CA. The note with it: read-out: apparent Kd, compound concentrations: 100 nM and 1000 nM (sheet 'Samples'), n = 1.
The test system of assay [14] is ATR. The note with it: read-out: apparent Kd; compound concentrations: 100 nM and 1000 nM (sheet 'Samples'), CATDS: 4.3166992032332097E-2; n = 1.
The test system of assay [15] is NLK. The note with it: read-out: apparent Kd; compound concentrations: 100 nM and 1000 nM (sheet 'Samples'), CATDS: 0.11088369265314001; n = 1.
[16] abbreviates: compound concentrations:100 nM and 1000 nM (sheet 'Samples').

Structures are written as SMILES. Where two headings read alike, the source gives them in different places.

With `CNCC#Cc1c(F)ccc2c1/C(=C/c1[nH]ccc1OC)C(=O)N2.Cl` [RO0281601-001], the potency estimated from few doses in [1] (compound concentrations: 100 nM and 1000 nM (sheet 'Samples'), CATDS: 2.2252804154739798E-2) is 1820 nM; in assay [2] (compound concentrations: 100 nM and 1000 nM (sheet 'Samples'), CATDS: 3.3581024780386999E-2) it was 520 nM; in assay [3] (compound concentrations: 100 nM and 1000 nM (sheet 'Samples'), CATDS: 2.76705176427572E-2), 879 nM.

For `Cc1ccccc1C1=C(c2cn(C)c3ccccc23)C(=O)NC1=O` [RO0317612-000], in assay [4] (CATDS: 0.15228633777300399), the potency estimated from few doses is 952 nM.

In the case of `Cl.Cl.NCC(NC(=O)c1cc(-c2ccnc3[nH]ccc23)cs1)c1ccccc1.NCC(NC(=O)c1cc(-c2ccnc3[nH]ccc23)cs1)c1ccccc1` (stereo not shown) [GSK1229959A], the potency estimated from few doses in assay [5] was 1230 nM.

For `Nc1nc(-c2ccc3c(N)n[nH]c3c2)cc(N2CCCC(NC(=O)c3ccccc3)C2)n1` (stereo not shown) [GSK2286775B], the figures for the potency estimated from few doses in assay [1] (setting [16]) and in assay [6] were 1510 nM and 1830 nM, respectively.

Consider `Cn1cc(C=C2C(=O)Nc3cccnc32)c2ccccc21` [GW441756X], for which the potency estimated from few doses in [2] (compound concentrations: 100 nM and 1000 nM (sheet 'Samples'), CATDS: 0.22655128290916701) was 1250 nM.

Take `NS(=O)(=O)c1ccc(N/N=C2\C(=O)Nc3ccc4ncccc4c32)cc1` [GW305178X]: the potency estimated from few doses was 776 nM in [7] (compound concentrations: 100 nM and 1000 nM (sheet 'Samples'), CATDS: 5.4245718700327898E-2); 2190 nM in [8] (CATDS: 3.9228488204277198E-2).

For `O=C(Nc1n[nH]c2nc(-c3ccccc3O)ccc12)C1CC1` [SB-711880], the potency estimated from few doses in [9] was 958 nM.

Regarding `CN[C@H](C#Cc1c(F)ccc2c1/C(=C/c1[nH]ccc1OC)C(=O)N2)CO.Cl` [RO0283049-001], the potency estimated from few doses in assay [1] (compound concentrations: 100 nM and 1000 nM (sheet 'Samples'), CATDS: 1.9484263699736298E-2) was 2150 nM; in [2] (compound concentrations: 100 nM and 1000 nM (sheet 'Samples'), CATDS: 9.7447783313560105E-2), 49.7 nM; in assay [3] (compound concentrations: 100 nM and 1000 nM (sheet 'Samples'), CATDS: 2.1208459408743999E-2), 1460 nM.

With `CCn1c(-c2nonc2N)nc2cncc(Br)c21` [SB-738004], the results for the potency estimated from few doses in assay [10] (setting [16]) and in [11] (setting [16]) were 655 nM and 1350 nM, respectively.

For `Cl.Nc1nc(-c2ccc3c(c2)C(=Cc2cc(Br)c(O)c(Br)c2)C(=O)N3)cs1` [GW407323A], the potency estimated from few doses is 903 nM in [10] (compound concentrations: 100 nM and 1000 nM (sheet 'Samples'), CATDS: 3.34335879912959E-2); 1060 nM in assay [7] (compound concentrations: 100 nM and 1000 nM (sheet 'Samples'), CATDS: 3.2075067944878903E-2); 734 nM in assay [12] (CATDS: 3.5438928095243502E-2).

In the case of `CCn1c(-c2nonc2N)nc2cncc(C(=O)N3CC[C@H](N)C3)c21.Cl` [SB-772077-B], in [11] (setting [16]), the potency estimated from few doses was 752 nM.

`Nc1nccc(-c2ccc3c(N)n[nH]c3c2)n1` [GSK1034945A]: the values for the potency estimated from few doses in assay [10] (setting [16]) and in assay [1] (setting [16]) were 1420 nM and 2150 nM, respectively.

`NS(=O)(=O)c1ccc(N/C=C2\C(=O)Nc3ccc4ncsc4c32)cc1` [GW297361X]: the potency estimated from few doses in [10] (compound concentrations: 100 nM and 1000 nM (sheet 'Samples'), CATDS: 3.3579769325783403E-2) is 1330 nM; in [7] (compound concentrations: 100 nM and 1000 nM (sheet 'Samples'), CATDS: 4.1634678032953398E-2), 772 nM; in assay [1] (compound concentrations: 100 nM and 1000 nM (sheet 'Samples'), CATDS: 3.48419374837717E-2) it was 1200 nM; in assay [8] (CATDS: 3.6702057868443203E-2), 1050 nM.

With `COc1ccc(Nc2nccc(NCCNC(=O)Nc3cc(C)ccc3C)n2)cc1` [GSK1379899A], the potency estimated from few doses in assay [4] (CATDS: 4.7532524958751397E-2) is 1320 nM; in assay [13] (CATDS: 0.114925337657843) it was 250 nM.

Consider `Cn1cc(C2=C(c3c(S(C)=O)n(C)c4ccccc34)C(=O)NC2=O)c2ccccc21` (stereo not shown) [RO0317379-000], for which, in [12] (CATDS: 0.10247036288978301), the potency estimated from few doses is 1820 nM.

Turning to `COc1cc[nH]c1/C=C1\C(=O)Nc2ccc(F)c(C#C[C@@H](O)[C@@H](N)[C@@H](C)O)c21` [RO0283120-000], the potency estimated from few doses in [7] (setting [16]) is 1070 nM; in assay [1] (setting [16]), 1140 nM; in [2] (setting [16]), 468 nM; in assay [3] (setting [16]), 1060 nM.

With `CNCC1CCn2c(c(C3=C(c4cn(C)c5ccccc45)C(=O)NC3=O)c3ccccc32)C1` (stereo not shown) [RO0318676-000], the potency estimated from few doses in assay [11] (compound concentrations: 100 nM and 1000 nM (sheet 'Samples'), CATDS: 0.17130797334845299) was 28.9 nM.

With `COc1cc[nH]c1/C=C1\C(=O)Nc2ccc(F)c(I)c21` [RO0281567-000], the potency estimated from few doses in [12] (CATDS: 0.103820399985183) is 1830 nM.

For the molecule `COc1cc[nH]c1/C=C1\C(=O)Nc2ccc([N+](=O)[O-])c(N3CC[C@@H](O)C3)c21` [RO0504985-000], the potency estimated from few doses was 1470 nM in [7] (compound concentrations: 100 nM and 1000 nM (sheet 'Samples'), CATDS: 3.2036617578660199E-2); 1130 nM in assay [2] (compound concentrations: 100 nM and 1000 nM (sheet 'Samples'), CATDS: 3.4351644402230902E-2).

Regarding `O=C1N=C(NCc2ccccc2Br)S/C1=C\c1ccc2ncccc2c1` [RO4506918-000], in [12] (CATDS: 7.7702899171443504E-2), the potency estimated from few doses was 1480 nM.

Turning to `NS(=O)(=O)c1ccc(NC=C2C(=O)Nc3ccc4ncsc4c32)cc1` [GW589933X], the potency estimated from few doses was 2200 nM in assay [10] (compound concentrations: 100 nM and 1000 nM (sheet 'Samples'), CATDS: 1.6133442669584601E-2); 288 nM in assay [7] (compound concentrations: 100 nM and 1000 nM (sheet 'Samples'), CATDS: 3.21718775388454E-2); 765 nM in [1] (compound concentrations: 100 nM and 1000 nM (sheet 'Samples'), CATDS: 2.1682770776227499E-2); 1190 nM in [3] (compound concentrations: 100 nM and 1000 nM (sheet 'Samples'), CATDS: 1.8829734427402701E-2); 94.3 nM in assay [8] (CATDS: 5.6823828903644298E-2).

On to `Cc1occc1-c1nc(N)c(OC[C@@H](N)Cc2c[nH]c3ccccc23)cc1-c1cc2c(C)n[nH]c2cn1` [GSK1660450B], for which the potency estimated from few doses in assay [11] (setting [16]) is 126 nM.

For the molecule `CCC(CC)(CC)n1cnc2c(N)ncnc21` [SKF-97620], the potency estimated from few doses is 432 nM in [14] and 53.9 nM in [13] (CATDS: 0.13947400940733601).

Consider `CN(C)c1ccc2c(c1)/C(=C/Nc1ccc(S(N)(=O)=O)cc1)C(=O)N2` [GW416469X], for which the potency estimated from few doses in assay [4] (CATDS: 7.6568205350202298E-2) is 1420 nM; in assay [13] (CATDS: 0.16808925824439999) it was 245 nM; in [8] (CATDS: 7.4408225949633894E-2), 1550 nM.

As to `NS(=O)(=O)c1cccc(-c2ccc3c(NC(=O)C4CC4)n[nH]c3c2)c1` [SB-741905], the potency estimated from few doses in [4] (CATDS: 0.110749292558391) was 1780 nM; in assay [15], 1780 nM; in assay [13] (CATDS: 0.24789463028651901) it was 301 nM.
